Measured values taken from PubChem BioAssay (NCATS).
Results filed as inconclusive are left out. Calls follow the shape of the dose curve; as a rule, active = well fitted curve in either direction with a large enough effect (not every such curve was filed as active); inconclusive = small, poorly fitted or top-dose-only effect, or another doubt; inactive = flat fitted curve, though single readings scatter.

Experiment: NFAT Signaling Pathway (AID 444);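 also: carbachol stimulus at about its EC50 of 1 µM final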
Conditions: Jurkat NFAT-bla M1, carbachol, beta-lactamase ratio, 5 h; at 17.2 µM (top of the series) unless noted
In short: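 Jurkat cells carrying an NFAT-driven β-lactamase reporter and co-transfected muscarinic M1 receptor were treated with compound plus carbachol (1 uM final, an EC50 level) for 5 h at 37 °C. CCF4 loading followed for 1 h at RT; 460/530 nm ratio gave %activity.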
% is scaled to controls: 0 for no effect and ±100 for the full control effect.

Activity change, negative = inhibition, inactive:
CCOC(=O)C1/C(=N\O)CC(C)(O)C(C(=O)OCC)C1c1ccc(N(C)C)cc1 (stereo not given) 2.58%
CN1CCN(Cc2c(O)ccc3c(-c4ccccc4)cc(=O)oc23)CC1 -9.28%
N#CC1(c2ccccc2)CCC(=NO)CC1 (stereo not given) 8.2%
CC1(C)NC(=O)N(CC(O)COc2ccccc2C(=O)Nc2ccccc2)C1=O (stereo not given) 9.58%
COc1ccccc1C1/C(=C(/O)c2cnn(-c3ccccc3)c2C)C(=O)C(=O)N1CCN(C)C (stereo not given) 1.4%
O=c1[nH]c(-c2ccccn2)nc2ccccc12 -10.6%
CCOC(=O)C1=C(C)N=C2SC(C)C(=O)N2C1c1ccc(OC(C)=O)c(OC)c1 (stereo not given) 10.3%
C=CCc1c(C)nc(SCCC)[nH]c1=O -9.46%
Cc1sccc1C1C(C#N)=C(N)SC(N)=C1C#N 15%
COCc1[nH]nc2c1C(c1cccc(OC)c1)C(C#N)=C(N)O2 (stereo not given) -19.7%
COc1ccc(N2CCN(c3nc4c(c(=O)[nH]c(=O)n4C)n3CCCc3ccccc3)CC2)cc1 -12.3%
CN/C(=C/[N+](=O)[O-])NCCSCc1ccc(CN(C)C)o1 -27.6%
Cc1cc(C)nc(NC2=NCC(=O)N2c2cccc(Cl)c2)n1 -0.714%
CN1c2ccccc2N(C)C1c1c(O)ccc2ccccc12 -27.9%
CCOC(=O)CNC(=O)CCCCCC(=O)NCC(=O)OCC 1.76%
CCc1[nH]c(=O)c(C#N)c2c1CSC(C)(C)C2 3.33%
Cc1ccc(C(=O)NCC(C)(C)O)cc1 -4.7%
O=S(=O)(N[C@@H]1C[C@H]2CC[C@@H]1C2)c1cccs1 -11.3%
CCOc1cccc(NC(=O)C2CC(=O)NC(=Nc3ccccc3)S2)c1 (stereo not given) 6.96%
COc1ccc(C2=Nn3c(nnc3-c3cccnc3)SC2)cc1OC -23%
COc1ccc2nc(SCC(=O)O)nc(C)c2c1 7.89%
C=CCn1cnc2c(c1=O)c1nc3ccccc3nc1n2-c1ccc(Cl)cc1 -0.571%
COc1cccc(Cn2c(OCC3CCCO3)nc3c2c(=O)n(C)c(=O)n3C)c1 (stereo not given) -8.17%
Cc1ccc(C(=O)C2=C(O)C(=O)N(c3ncccn3)C2c2ccc(Cl)cc2)o1 (stereo not given) 23%
CCOc1cccc(N2C(=O)CC(N(CCc3ccc(OC)c(OC)c3)C(=O)CC)C2=O)c1 (stereo not given) 0.637%
Cn1c(=O)n(CC(=O)Nc2ccccc2)c2ccccc21 -4.15%
CC(O)c1n(C)c(Cl)c[n+]1C (stereo not given) -4.99%
O=C(CN1C2=NCCN2c2ccccc21)N1CCOCC1 -2.85%
CCOC(=O)c1ccc(NC(=O)Cn2nnc3ccccc32)cc1 12.9%
COCCNc1oc(-c2ccc(Cl)cc2)nc1C#N -6.46%
COC(=O)C(NC(=O)c1ccco1)(Nc1nc(C)cs1)C(F)(F)F (stereo not given) 4.32%
COc1ccccc1Cn1c2nc3ccccc3nc2c2c(=O)n(CC(C)C)cnc21 4.7%
C=C1C2(C(=O)Nc3nccs3)CCC(C2)C1(C)C (stereo not given) 25.1%
Clc1ccccc1-c1nn2c(-c3ccccn3)nnc2s1 -11.1%
COc1ccc(C(=O)OC(C)CN2CCN(C)CC2)cc1OC (stereo not given) -6.37%
Cc1cc(O)ccc1-c1cnc2ccccc2n1 -5.17%
N#C/C(C(=O)N1CCCCC1)=C1\Nc2ccccc2S1 11.9%
CC1(C)CC(=O)C(C=N)=C(O)C1 1.7%
O=C(CN1CCc2[nH]c3ccccc3c2C1)N1CCCCC1 -20.1%
O=S(=O)(c1ccccc1)N(CC(O)CN1CCCCC1)c1ccccc1 (stereo not given) -23%
